Molecules are shown by their SMILES. Results filed as inconclusive are left out. Calls of active or inactive are those of the source. The calls were made as follows: active = hit-call score of the fitted dose curve at least 0.9, where 1 is the maximum; inconclusive = response in the unintended direction; inactive = score below 0.9.

The target in the assay is Luciferin 4-monooxygenase (Photinus pyralis) (UniProt P08659). Nature of the assay: CCTE_Simmons_QuantiLum_inhib_2: CCTE's Firefly Luciferase Inhibition Assay, Simmons Lab (AID 2283767). In a few lines: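 Cell-free recombinant firefly luciferase (5 ng/well) in 200mM potassium phosphate with 1 mg/ml BSA, 30 min at 37C with 8 concentrations from 5 nM to 87.5 uM [final], 0.5% DMSO. Luminescence read after D-luciferin (150uM)/dATP (147uM) reagent injection, pH 7.8; triplicates.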
Luciferin 4-monooxygenase (Photinus pyralis), sequence (P08659 whole entry, looked up): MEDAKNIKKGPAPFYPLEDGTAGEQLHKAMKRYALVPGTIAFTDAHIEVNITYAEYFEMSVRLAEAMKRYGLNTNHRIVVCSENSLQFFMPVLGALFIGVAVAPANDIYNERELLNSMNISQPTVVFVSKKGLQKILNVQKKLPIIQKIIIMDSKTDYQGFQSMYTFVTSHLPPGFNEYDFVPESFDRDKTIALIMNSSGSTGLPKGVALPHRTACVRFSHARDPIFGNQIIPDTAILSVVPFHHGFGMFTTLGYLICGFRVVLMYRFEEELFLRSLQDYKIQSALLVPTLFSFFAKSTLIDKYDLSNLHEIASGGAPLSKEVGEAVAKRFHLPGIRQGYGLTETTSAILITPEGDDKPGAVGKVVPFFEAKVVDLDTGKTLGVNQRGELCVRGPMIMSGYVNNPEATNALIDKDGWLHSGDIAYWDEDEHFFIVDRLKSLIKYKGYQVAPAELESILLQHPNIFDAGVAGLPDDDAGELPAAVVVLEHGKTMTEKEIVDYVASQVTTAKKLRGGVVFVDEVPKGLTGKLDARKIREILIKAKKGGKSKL
Turning to `COP(=O)(OC)O/C(=C\Cl)c1cc(Cl)c(Cl)cc1Cl`, the compound was classed as inactive.
Next, `CCCCCCCCc1ccc(O)cc1`: “inactive”; `O=C(O)C(F)(F)C(F)(F)C(F)(F)C(F)(F)C(F)(F)C(F)(F)F`: “inactive”.
Take `CCC1(c2ccc(N)cc2)CCC(=O)NC1=O` (configuration not stated): the call was inactive.
Next, `CC(C)(c1ccc(OCC2CO2)cc1)c1ccc(OCC2CO2)cc1` (configuration not stated): “inactive”.
Consider `CCOP(=S)(OCC)SCSP(=S)(OCC)OCC`, for which the call was inactive.
With `Clc1ccc(COC(Cn2ccnc2)c2ccc(Cl)cc2Cl)cc1` (configuration not stated), the call was inactive.

For the origin of these results see PubChem BioAssay (EPA / NIEHS).
